Holding throughout (experiment): DAPPL (digital affinity profiling via proximity ligation, sequencing); 10 mM Tris-HCl pH 7.5, 50 mM NaCl, 1 mM DTT, 4% glycerol, room temperature, 30 min; GST-TFs on glutathione beads, 16-mer random dsDNA library, 0.1% formaldehyde crosslink after washing; high values mean tight binding
Common to all, as to details: protein: recombinant; tags: N-terminal GST; dsDNA, one strand shown

One test addresses T1, FLI1 (Homo sapiens, UniProt Q01543 1-452).
T1 sequence: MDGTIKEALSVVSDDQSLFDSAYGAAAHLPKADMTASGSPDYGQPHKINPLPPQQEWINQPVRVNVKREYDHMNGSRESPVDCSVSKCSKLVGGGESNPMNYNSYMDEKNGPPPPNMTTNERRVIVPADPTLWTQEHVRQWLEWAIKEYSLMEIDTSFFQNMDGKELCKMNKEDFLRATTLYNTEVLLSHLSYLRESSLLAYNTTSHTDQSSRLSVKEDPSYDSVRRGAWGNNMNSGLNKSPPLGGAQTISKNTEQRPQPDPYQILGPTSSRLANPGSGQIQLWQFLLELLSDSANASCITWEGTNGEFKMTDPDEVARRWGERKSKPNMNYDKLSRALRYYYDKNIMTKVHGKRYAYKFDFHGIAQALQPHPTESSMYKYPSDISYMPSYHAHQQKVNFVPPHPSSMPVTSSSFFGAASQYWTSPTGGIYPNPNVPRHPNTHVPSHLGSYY
Put shortly: (§1)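 Each value of binding signal is a hexamer's read frequency for a factor divided by the same hexamer's frequency in the tag-only sample. Barcoded, bead-captured GST fusions of human transcription factors made in yeast were pooled with that sample and incubated with 200 nmole of a random double-stranded 16-mer DNA library in Tris/NaCl/DTT/glycerol buffer at room temperature for 30 min. Washing, 0.1% formaldehyde crosslinking, proximity ligation, PCR and Illumina NextSeq500 sequencing followed.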

In the next test the target is T2, GABPA (Homo sapiens, UniProt Q06546 1-454).
T2 sequence: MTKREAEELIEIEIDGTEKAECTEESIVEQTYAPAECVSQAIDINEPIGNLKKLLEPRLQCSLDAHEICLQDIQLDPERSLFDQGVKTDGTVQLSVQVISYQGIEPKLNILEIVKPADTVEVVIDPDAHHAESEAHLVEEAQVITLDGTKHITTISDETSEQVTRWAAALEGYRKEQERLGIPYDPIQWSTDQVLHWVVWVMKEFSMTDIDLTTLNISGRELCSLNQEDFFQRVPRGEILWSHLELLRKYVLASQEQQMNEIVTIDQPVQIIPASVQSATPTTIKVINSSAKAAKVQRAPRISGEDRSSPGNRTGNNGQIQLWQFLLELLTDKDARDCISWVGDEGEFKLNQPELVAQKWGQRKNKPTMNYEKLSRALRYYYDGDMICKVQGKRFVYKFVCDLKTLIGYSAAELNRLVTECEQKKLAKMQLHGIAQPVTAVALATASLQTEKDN
The procedure, abridged:
as §1

Another test has as its target T3, ERG (Homo sapiens, UniProt P11308 1-479).
T3 sequence: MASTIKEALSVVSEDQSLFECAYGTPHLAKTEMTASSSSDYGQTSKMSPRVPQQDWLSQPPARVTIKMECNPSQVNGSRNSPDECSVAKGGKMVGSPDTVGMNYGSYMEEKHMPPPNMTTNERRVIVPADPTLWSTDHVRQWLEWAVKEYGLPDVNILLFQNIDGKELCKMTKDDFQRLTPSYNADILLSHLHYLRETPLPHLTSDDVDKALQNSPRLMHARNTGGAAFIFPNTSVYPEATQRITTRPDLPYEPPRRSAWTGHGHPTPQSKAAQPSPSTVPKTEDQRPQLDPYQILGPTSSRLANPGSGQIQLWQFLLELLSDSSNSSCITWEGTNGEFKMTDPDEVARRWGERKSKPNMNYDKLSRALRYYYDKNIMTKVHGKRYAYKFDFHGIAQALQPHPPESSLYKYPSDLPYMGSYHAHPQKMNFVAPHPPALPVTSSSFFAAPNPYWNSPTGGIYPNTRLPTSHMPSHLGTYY
The procedure, abridged: as §1

For a further test, the target named is T4, EHF (Homo sapiens, UniProt Q9NZC4 1-300).
T4 sequence: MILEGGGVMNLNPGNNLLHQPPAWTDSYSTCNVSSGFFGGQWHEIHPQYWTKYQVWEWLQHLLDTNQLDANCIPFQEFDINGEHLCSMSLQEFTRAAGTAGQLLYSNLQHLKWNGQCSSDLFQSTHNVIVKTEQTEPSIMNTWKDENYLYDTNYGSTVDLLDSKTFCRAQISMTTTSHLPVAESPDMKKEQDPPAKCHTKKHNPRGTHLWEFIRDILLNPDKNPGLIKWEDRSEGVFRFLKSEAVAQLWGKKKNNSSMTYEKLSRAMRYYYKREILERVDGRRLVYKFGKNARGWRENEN
Put shortly: as §1

In a further test the target is SPI1 (Homo sapiens, UniProt P17947 1-270). Put shortly: as §1
The target of a further test is T5, ELK3 (Homo sapiens, UniProt P41970 1-407).
T5 sequence: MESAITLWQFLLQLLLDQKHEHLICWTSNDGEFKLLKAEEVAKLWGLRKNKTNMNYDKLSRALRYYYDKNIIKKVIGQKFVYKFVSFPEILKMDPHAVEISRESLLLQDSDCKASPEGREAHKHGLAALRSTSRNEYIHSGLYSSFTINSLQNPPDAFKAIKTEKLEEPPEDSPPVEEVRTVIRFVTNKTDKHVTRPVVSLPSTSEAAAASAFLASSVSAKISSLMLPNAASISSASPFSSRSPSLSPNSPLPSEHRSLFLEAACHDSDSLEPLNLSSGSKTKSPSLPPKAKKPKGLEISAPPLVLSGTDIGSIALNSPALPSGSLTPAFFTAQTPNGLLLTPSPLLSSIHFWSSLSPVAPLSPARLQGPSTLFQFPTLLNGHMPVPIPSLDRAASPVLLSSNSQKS
Put shortly: as §1

The next test deals with T6, FEV (Homo sapiens, UniProt Q99581 1-238).
T6 sequence: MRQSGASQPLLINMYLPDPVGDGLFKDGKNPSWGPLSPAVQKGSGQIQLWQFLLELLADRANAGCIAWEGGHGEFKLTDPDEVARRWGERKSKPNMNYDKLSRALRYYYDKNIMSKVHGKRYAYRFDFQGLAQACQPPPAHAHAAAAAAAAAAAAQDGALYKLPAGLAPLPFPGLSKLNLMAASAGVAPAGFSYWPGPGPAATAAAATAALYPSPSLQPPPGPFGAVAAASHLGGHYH
The procedure, abridged:
as §1

The target in the next test is T7, SPIC (Homo sapiens, UniProt Q8N5J4 1-248).
T7 sequence: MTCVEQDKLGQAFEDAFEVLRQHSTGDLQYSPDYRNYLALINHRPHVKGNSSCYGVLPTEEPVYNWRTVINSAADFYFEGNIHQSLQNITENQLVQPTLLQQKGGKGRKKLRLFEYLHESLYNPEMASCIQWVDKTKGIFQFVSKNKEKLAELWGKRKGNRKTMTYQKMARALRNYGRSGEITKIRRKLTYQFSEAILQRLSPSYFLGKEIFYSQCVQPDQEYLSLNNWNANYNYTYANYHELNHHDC
The procedure, abridged: as §1

Another test deals with T8, ETV2 (Homo sapiens, UniProt O00321 1-342).
T8 sequence: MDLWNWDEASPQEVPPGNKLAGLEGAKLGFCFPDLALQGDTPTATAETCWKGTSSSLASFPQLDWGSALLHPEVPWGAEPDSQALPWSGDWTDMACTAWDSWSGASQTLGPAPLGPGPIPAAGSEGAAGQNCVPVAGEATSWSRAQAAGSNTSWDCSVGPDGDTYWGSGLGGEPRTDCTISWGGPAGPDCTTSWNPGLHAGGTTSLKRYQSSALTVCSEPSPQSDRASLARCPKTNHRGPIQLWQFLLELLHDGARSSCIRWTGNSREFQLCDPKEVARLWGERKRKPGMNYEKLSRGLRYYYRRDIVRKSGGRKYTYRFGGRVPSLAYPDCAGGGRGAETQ
Put shortly: as §1

A further test has as its target ETV1 (Homo sapiens, UniProt P50549 1-477). Put shortly: as §1
The target in a further test is T9, ERF (Homo sapiens, UniProt P50548 1-548).
T9 sequence: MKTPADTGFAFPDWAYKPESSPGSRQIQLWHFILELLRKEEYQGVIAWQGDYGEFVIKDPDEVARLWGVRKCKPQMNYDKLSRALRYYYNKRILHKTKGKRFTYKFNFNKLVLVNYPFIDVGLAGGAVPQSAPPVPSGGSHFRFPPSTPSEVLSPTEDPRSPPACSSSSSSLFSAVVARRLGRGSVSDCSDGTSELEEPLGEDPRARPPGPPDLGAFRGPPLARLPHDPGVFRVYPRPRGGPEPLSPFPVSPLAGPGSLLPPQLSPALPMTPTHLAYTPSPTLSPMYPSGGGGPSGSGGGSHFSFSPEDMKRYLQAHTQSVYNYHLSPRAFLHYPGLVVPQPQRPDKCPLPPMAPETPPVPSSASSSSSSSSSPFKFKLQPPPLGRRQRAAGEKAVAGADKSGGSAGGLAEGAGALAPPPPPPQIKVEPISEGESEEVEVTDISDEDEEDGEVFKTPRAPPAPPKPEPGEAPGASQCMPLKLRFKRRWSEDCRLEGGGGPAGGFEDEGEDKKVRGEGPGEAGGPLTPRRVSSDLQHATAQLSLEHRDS
Put shortly:
as §1

The target in a further test is T10, ETS2 (Homo sapiens, UniProt P15036 1-469).
T10 sequence: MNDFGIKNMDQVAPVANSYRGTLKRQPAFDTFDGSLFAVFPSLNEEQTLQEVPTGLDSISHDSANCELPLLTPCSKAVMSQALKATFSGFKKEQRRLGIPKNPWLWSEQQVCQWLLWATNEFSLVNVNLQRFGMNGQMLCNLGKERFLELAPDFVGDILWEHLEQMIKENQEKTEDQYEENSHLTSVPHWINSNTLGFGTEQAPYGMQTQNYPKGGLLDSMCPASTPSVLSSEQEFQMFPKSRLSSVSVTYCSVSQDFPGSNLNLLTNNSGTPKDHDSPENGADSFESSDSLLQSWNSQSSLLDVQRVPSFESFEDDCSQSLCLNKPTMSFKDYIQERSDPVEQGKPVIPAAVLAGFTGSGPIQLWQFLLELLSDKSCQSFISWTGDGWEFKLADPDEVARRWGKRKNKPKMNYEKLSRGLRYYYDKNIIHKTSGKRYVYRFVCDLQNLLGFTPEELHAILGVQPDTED
Put shortly:
as §1

A further test addresses T11, SPDEF (Homo sapiens, UniProt O95238 1-335).
T11 sequence: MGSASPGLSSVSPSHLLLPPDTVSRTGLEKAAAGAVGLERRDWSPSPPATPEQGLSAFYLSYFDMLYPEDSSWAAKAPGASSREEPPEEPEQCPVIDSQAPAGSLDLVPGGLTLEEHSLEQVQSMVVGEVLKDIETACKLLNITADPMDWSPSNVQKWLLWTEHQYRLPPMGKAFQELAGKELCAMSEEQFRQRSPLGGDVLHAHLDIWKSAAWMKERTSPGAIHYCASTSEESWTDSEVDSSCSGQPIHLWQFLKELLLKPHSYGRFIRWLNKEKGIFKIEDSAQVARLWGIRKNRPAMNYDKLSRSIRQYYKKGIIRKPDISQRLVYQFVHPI
The procedure, abridged: as §1

Sequence of ETV1 (P50549 whole entry): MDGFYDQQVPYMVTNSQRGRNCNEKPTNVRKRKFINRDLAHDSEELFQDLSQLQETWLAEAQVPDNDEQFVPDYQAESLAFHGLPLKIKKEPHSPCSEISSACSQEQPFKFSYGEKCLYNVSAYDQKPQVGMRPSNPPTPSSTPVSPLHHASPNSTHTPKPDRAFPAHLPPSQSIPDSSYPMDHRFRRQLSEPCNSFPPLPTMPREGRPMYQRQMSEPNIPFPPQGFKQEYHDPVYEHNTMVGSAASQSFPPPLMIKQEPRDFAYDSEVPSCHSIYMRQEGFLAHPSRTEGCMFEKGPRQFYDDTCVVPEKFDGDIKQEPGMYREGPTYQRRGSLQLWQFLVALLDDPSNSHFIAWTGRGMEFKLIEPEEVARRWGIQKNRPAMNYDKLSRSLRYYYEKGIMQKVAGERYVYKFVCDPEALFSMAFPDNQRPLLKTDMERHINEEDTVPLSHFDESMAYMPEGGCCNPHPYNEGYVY

As to GTCGAC, the binding signal is 1.04 fold enrichment (6-mer frequency, TF over GST control) in the test with FLI1; 1.02 fold enrichment (6-mer frequency, TF over GST control) with GABPA; 1.07 fold enrichment (6-mer frequency, TF over GST control) with ERG; 1.01 fold enrichment (6-mer frequency, TF over GST control) in the test with EHF; 1.08 fold enrichment (6-mer frequency, TF over GST control) with SPI1; 1.06 fold enrichment (6-mer frequency, TF over GST control) in the test with ELK3. Further, the binding signal with FEV is 1.02 fold enrichment (6-mer frequency, TF over GST control); in the test with SPIC it was 1.07 fold enrichment (6-mer frequency, TF over GST control); with ETV2 it was 1.02 fold enrichment (6-mer frequency, TF over GST control); in the test with ETV1 it was 1 fold enrichment (6-mer frequency, TF over GST control); with ERF, 1.07 fold enrichment (6-mer frequency, TF over GST control); with ETS2 it was 1.04 fold enrichment (6-mer frequency, TF over GST control). Further, the binding signal with SPDEF is 1.06 fold enrichment (6-mer frequency, TF over GST control).

The values above are taken from paper PMC7862700, “An all-to-all approach to the identification of sequence-specific readers for epigenetic DNA modifications on cytosine”.
